Screening results deposited in PubChem BioAssay by Broad Institute.
mut p53 react: mutant p53 pathway re-activators, primary screen, cell-based, SW480, luciferase, single point, HTS; SW480 PUMA-promoter luciferase, p53 mutant reactivation; activation, % at 9.98 µM; 28,000 tested, 1.5% active; in the data active means activation above about 52%; inconclusive means no clear call, values can overlap the other calls
ID4 SMM: binders of human ID4 protein, primary screen, biochemical, small molecule microarray, single point; DNA-binding protein inhibitor ID-4 (Homo sapiens), P47928; Flag-ID4 binding, fluorescence F/B; calls only; 31,000 tested, 1.2% active; call rule not given here;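 further: a binder raises fluorescence above local background on the spot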
Target sequence (P47928 whole entry, looked up): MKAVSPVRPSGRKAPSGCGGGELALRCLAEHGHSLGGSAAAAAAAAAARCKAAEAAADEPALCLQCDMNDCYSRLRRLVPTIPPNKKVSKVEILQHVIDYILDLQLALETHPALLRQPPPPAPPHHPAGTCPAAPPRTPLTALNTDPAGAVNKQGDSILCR
* = called active by the depositor; i = inactive; u = inconclusive; x = no result given; + = active, no number. Compounds with a hit are over-represented: about 2.3% of the library has one in this group of screens.

SMILES | mut p53 react | ID4 SMM
CCOc1nc(NCCO)nc(Nc2ccc(OC)cc2OC)n1 | -8 | i
COc1ccc(NC(=O)COc2ccccc2Cl)c([N+](=O)[O-])c1 | 84* | i
COc1ccc(CN(C)C[C@@H]2Oc3ccc(NC(=O)Cc4cn(C)c5ccccc45)cc3C(=O)N([C@@H](C)CO)C[C@@H]2C)cc1 | -8 | +
N#Cc1c(-c2ccccc2)nc(SCC(=O)Nc2ccc(Oc3ccccc3)cc2)[nH]c1=O | 12 | i
CCOc1cccc2cc(C(=O)NCc3ccco3)c(=O)oc12 | 25 | i
O=C(Cn1cnc2ccccc2c1=O)Nc1cccc(Cl)c1Cl | -15 | i
Cc1cc(I)cnc1NC(=O)COc1ccc([N+](=O)[O-])cc1 | 6 | i
Cc1cccc(S(=O)(=O)NC(C(=O)O)C(C)C)c1 (centres undefined) | 0 | i
COc1cc(/C=C/c2cc(O)cc(O[C@@H]3O[C@H](CO)[C@@H](O)[C@H](O)[C@H]3O)c2)ccc1O[C@@H]1O[C@H](CO)[C@@H](O)[C@H](O)[C@H]1O | 15 | x
C[C@@H]1CC[C@]2(C(=O)O[C@@H]3O[C@H](CO)[C@@H](O)[C@H](O)[C@H]3O)CC[C@]3(C(=O)O)C(=CCC4[C@@]5(C)CC[C@H](OC6OC[C@@H](O)[C@H](O)[C@H]6O)C(C)(C)C5CC[C@]43C)C2[C@H]1C (some centres undefined) | -12 | i
O=C(O)C1C2CCC(O2)C1C(=O)Nc1ccc(S(=O)(=O)N2CCc3ccccc32)cc1 (centres undefined) | -3 | i
O=C(O)C(Cc1ccccc1)N1C(=O)c2ccccc2C1=O (centres undefined) | 65* | i
CCOc1ccccc1CNc1nc2nc(C)c(Cl)c(C)n2n1 | 8 | i
CCCC(=O)n1nc(-c2ccccc2)nc1NCc1ccco1 | 50 | i
CCNC(=O)c1c(NC(=O)C(C)Oc2ccccc2F)sc2c1CCCC2 (centres undefined) | 6 | i
COc1ccc(C2CC(=O)c3ccc(OC)cc3O2)cc1 (centres undefined) | 97* | i
CNC[C@@H]1OCCCC[C@@H](C)Oc2ccc(NS(=O)(=O)c3cn(C)cn3)cc2C(=O)N([C@@H](C)CO)C[C@@H]1C | -8 | i
COc1ccc(C(=O)CSc2n[nH]c(-c3ccccc3)n2)cc1OC | -12 | i
CNC[C@@H]1Oc2ncc(-c3ccccc3)cc2C(=O)N([C@H](C)CO)C[C@@H]1C | 5 | i
O=C(NCCN1CCOCC1)c1ccc(Cl)c(S(=O)(=O)N2CCOCC2)c1 | -10 | +
CN(C)C(=O)[C@]1(CCS(=O)(=O)c2ccccc2)N=C(c2ccc(OCCCO)cc2)O[C@@H]1c1ccccc1 | x | +
Cn1c(SCC(=O)Nc2ccccc2[N+](=O)[O-])nc2ccccc2c1=O | -13 | i
Cc1cccc(NC(=O)C(Cc2ccccc2)N2C(=O)c3cc(Cl)c(Cl)cc3C2=O)c1 (centres undefined) | 0 | i
CNC[C@@H]1OCCCC[C@H](C)Oc2ccc(NS(=O)(=O)c3cn(C)cn3)cc2C(=O)N([C@@H](C)CO)C[C@@H]1C | 2 | +
COc1ccc(S(=O)(=O)N(C)C[C@@H]2Oc3ccc(NC(=O)CCCN(C)C)cc3C(=O)N([C@H](C)CO)C[C@@H]2C)cc1 | 2 | i
SMILES | mut p53 react | ID4 SMM
Cc1cccc(N(CC(=O)Nc2ccc(Cl)cc2)S(C)(=O)=O)c1C | -5 | i
COc1ccc(OCC(=O)Nc2cccc(-c3nnc4c5ccccc5c(C)nn34)c2)cc1 | 101* | i
COC(=O)c1ccc(OCC(=O)Nc2cc(OC)ccc2OC)c(OC)c1 | 5 | i
O=C(Nc1ccccc1C(=O)O)c1cccc(S(=O)(=O)Nc2ccccc2F)c1 | -7 | i
CCCNC(=O)N(C)C[C@@H]1Oc2ncc(-c3ccccc3)cc2C(=O)N([C@@H](C)CO)C[C@H]1C | 12 | x
CC(=O)Nc1ccc(C(=O)CSc2nc3ccccc3o2)cc1 | 56* | i
COCc1nc2ccccc2n1CCOc1ccc(Cl)cc1Cl | 9 | i
CN(C)c1ccc2c3c(ccc(N(C)C)c13)[C@](O)(C(F)(F)F)O[C@]2(O)C(F)(F)F | 0 | i
Cc1cc(C)c(NC(=O)C(C)N(c2ccccc2)S(C)(=O)=O)c(C)c1 (centres undefined) | 6 | i
Nc1ncnc2c1[nH]c(=S)n2CCOc1cccc2ccccc12 | -10 | i
CCn1c(SCc2nc3ccccc3c(=O)[nH]2)nnc1-c1ccc(Cl)cc1 | -6 | i
C[C@H]1CN([C@@H](C)CO)C(=O)c2cc(NC(=O)Cc3cn(C)c4ccccc34)ccc2O[C@H]1CN(C)C(=O)Nc1ccccc1 | -7 | +
Cc1ccsc1C1C(C(=O)c2ccco2)C(=O)C(=O)N1Cc1ccco1 (centres undefined) | 17 | i
CCc1c(O)nc(SCC(=O)Nc2ccc(C(C)=O)cc2)[nH]c1=O | 11 | +
CC(C)c1ccccc1OCC(=O)Nc1sc2c(c1C(N)=O)CCCC2 | 24 | i
COc1ccc(NC(=O)N(C)C[C@H]2Oc3cc(-c4ccc(C)cc4)ccc3S(=O)(=O)N([C@@H](C)CO)C[C@H]2C)cc1 | -13 | i
CC(C)n1cnc2c(NCc3ccccc3)nc(NCCO)nc21 | 92* | i
O=C(CSc1nc(-c2ccccc2)cc(=O)[nH]1)NCC1CCCO1 (centres undefined) | 4 | +
CCCCOC(=O)c1cc2c(cn1)[nH]c1ccccc12 | 71* | i
CNc1ccccc1C(=O)OC1OC(C)C(O)C(O)C1O (centres undefined) | 12 | +
Cc1c(C(=O)Nc2nnc(SC/C=C/c3ccccc3)s2)oc2ccccc12 | 54* | i
C[C@@H]1CN([C@@H](C)CO)C(=O)c2cc(-c3ccc(F)cc3)cnc2O[C@@H]1CN(C)C(=O)Nc1ccccc1F | -7 | +
CC(=O)c1ccc(NC(=O)CNS(=O)(=O)c2cccc(Cl)c2)cc1 | 68* | i
O=C(CSc1nc(-c2ccccc2)cc(=O)[nH]1)Nc1ccccc1 | -9 | i
O=C(CSc1ncnc2sc(-c3ccccc3)cc12)NC1CCCCC1 | -31 | i
SMILES | mut p53 react | ID4 SMM
Cc1ccc(Cl)c(OCC(O)Cn2cnc3ccccc32)c1 (centres undefined) | u | i
COc1ccccc1-c1ccc2c(c1)O[C@H](CN(C)Cc1ccc3c(c1)OCO3)[C@H](C)CN([C@@H](C)CO)S2(=O)=O | -18 | i
COc1ccc(C(C)(C)C)cc1S(=O)(=O)NC1CC(C)(C)NC(C)(C)C1 | -4 | i
CC(=O)N(C)C[C@@H]1Oc2cc(-c3ccccc3C)ccc2S(=O)(=O)N([C@H](C)CO)C[C@@H]1C | -12 | +
Cc1cccc(NC(=O)c2cc(NC(=O)CCC(=O)O)ccc2N2CCOCC2)c1 | -12 | +
CS(=O)(=O)N(CC(=O)Nc1cccc(C(F)(F)F)c1)c1ccc(F)c(Cl)c1 | 2 | i
CNC[C@H]1Oc2ccc(NS(=O)(=O)c3cccs3)cc2CC(=O)N([C@H](C)CO)C[C@H]1C | -4 | i
CNC[C@@H]1Oc2ncc(-c3ccc(C#N)cc3)cc2C(=O)N([C@H](C)CO)C[C@@H]1C | 3 | +
CNC[C@H]1Oc2ncc(-c3ccc(OC)cc3)cc2C(=O)N([C@H](C)CO)C[C@H]1C | x | i
O=[N+]([O-])c1ccc(S(=O)(=O)NCCc2nc3ccccc3[nH]2)cc1 | -13 | i
COc1cc(CO)ccc1OCC(=O)Nc1ccc(C)cc1 | 47 | i
